Source: PubChem
In the library only some 15% were active in any assay of this set; here they are far more common.
ELG1 repair inh: qHTS screen for small molecules that inhibit ELG1-dependent DNA repair in human embryonic kidney (HEK293T) cells expressing luciferase-tagged ELG1; HEK293T ELG1-luciferase reporter, luminescence, 16 h; DNA damage induced by 5-fluorouridine; Potency, µM (highest dose often 46.1 µM), actives largely listed as inhibitors; 330,000 compounds, 2.3% hits; further: nearly all actives have a fitted effect of over 55% in size
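Quantitative HTS, concentration-response format. 2,000 cells/well co-treated with 5-fluorouridine and compound, 16 hr in 5% CO2 at 37 °C; ONE-Glo luminescence read after 30 min.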
DT40 TDP1 CPT: qHTS for Inhibitors of human tyrosyl-DNA phosphodiesterase 1 (TDP1): qHTS in cells in presence of CPT. chicken DT40 Tdp1-/-;hTDP1 cells + 20 nM CPT, ATP luminescence, 48 h. 420,000 compounds, 12% hits. AID 686979, 2013. Potency, µM (top dose mostly 46.2 µM), actives largely listed as inhibitors; further: nearly all actives have a fitted effect of over 55% in size
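Cell growth measured by CellTiter-Glo luminescence after a minimum 48 h, 37 C compound exposure with 20 nM CPT in Tdp1-knockout DT40 cells stably expressing hTDP1, seeded 400/well; qHTS titration format.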
12-LOX inh: Primary qHTS assay for inhibitors of human arachidonate 12S-lipoxygenase (ALOX12): Round 2. purified 12hLO, xylenol orange hydroperoxide absorbance. 580,000 compounds, 1.1% hits. Potency, µM (titrated, usually from 108 µM), usual class: inhibitors
Target sequence (P18054 whole entry, looked up): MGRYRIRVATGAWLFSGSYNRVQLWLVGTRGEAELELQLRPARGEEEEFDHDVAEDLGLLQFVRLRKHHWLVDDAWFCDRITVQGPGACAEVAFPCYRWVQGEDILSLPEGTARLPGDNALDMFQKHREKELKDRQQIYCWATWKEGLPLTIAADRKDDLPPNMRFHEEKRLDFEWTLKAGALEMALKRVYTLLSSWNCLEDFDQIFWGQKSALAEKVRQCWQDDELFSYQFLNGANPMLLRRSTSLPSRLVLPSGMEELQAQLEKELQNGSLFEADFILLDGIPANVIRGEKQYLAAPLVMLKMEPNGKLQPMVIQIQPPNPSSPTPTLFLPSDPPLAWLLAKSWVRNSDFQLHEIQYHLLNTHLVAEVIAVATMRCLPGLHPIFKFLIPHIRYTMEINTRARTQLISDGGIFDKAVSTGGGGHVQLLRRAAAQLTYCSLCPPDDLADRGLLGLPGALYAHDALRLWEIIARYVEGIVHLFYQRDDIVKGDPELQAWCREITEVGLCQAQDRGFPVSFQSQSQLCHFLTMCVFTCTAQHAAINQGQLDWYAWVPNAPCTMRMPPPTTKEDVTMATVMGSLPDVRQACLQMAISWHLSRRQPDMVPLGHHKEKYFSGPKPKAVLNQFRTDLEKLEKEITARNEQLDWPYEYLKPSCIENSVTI
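Purified human 12hLO (150 nM final) in 25 mM Hepes, 0.01% Triton X-100, pH 7.0 was preincubated 15 min at room temperature with compound. Then 40 uM arachidonic acid was added, 30 min. Hydroperoxide was read by Fe-XO absorbance ratio 573/405 nm.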
RORg inh: qHTS for inhibitors of ROR gamma transcriptional activity; Nuclear receptor ROR-gamma (Mus musculus), P51450; Drosophila S2 Gal4-RORgamma UAS-luciferase reporter, 20 h; Potency, µM (highest dose often 53.6 µM), most hits filed as inhibitors; 310,000 compounds, 5.4% hits; further: nearly all actives have a fitted effect of over 60% in size
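Schneider cells (Drosophila), stable Gal4 DBD–ROR gamma + UAS-luc; 1 hr cmpd preincubation; Cu2+ induction 700 uM final; 20 hr ambient; luminescence.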
Gal4-VP16 FLuc: VP16 counterscreen qHTS for inhibitors of ROR gamma transcriptional activity; Drosophila S2 Gal4-VP16 UAS-luciferase, luminescence, 20 h; Potency, µM (top dose mostly 53.6 µM), hits mostly inhibitors; 310,000 compounds, 3.5% hits;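 further: Gal4-VP16 expression switched on by copper sulfate through the metallothionein promoter; nearly all actives have a fitted effect of over 50% in size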
DT40 TDP1 no CPT: qHTS for Inhibitors of human tyrosyl-DNA phosphodiesterase 1 (TDP1): qHTS in cells in absence of CPT; Potency, µM (series often up to 46.2 µM), most hits filed as inhibitors; DT40 Tdp1-/- hTDP1 cells, no CPT, ATP luminescence, 48 h; 420,000 compounds, 15% hits; further: nearly all actives have a fitted effect of over 55% in size
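Cells were dispensed at 400 per well, compounds added by pin tool, plates incubated ≥48 hr at 37 °C, then CellTiter-Glo added for 30 min at room temperature before luminescence reading. Line: DT40 Tdp1-/- complemented with hTDP1; camptothecin omitted.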
Numbers stand for hits; n = inactive; u = inconclusive; x = not tested or not shown. The call rests on the fitted dose curve; in most records, active means well fitted curve in the direction sought with a large enough effect; inconclusive means small, poorly fitted or top-dose-only effect, or another doubt; inactive means no such curve, though single readings can be large; an effect the other way counts as inactive or inconclusive.

SMILES	ELG1 repair inh	DT40 TDP1 CPT	12-LOX inh	RORg inh	Gal4-VP16 FLuc	DT40 TDP1 no CPT
FC(F)(F)c1ccc(N2CCN(c3ncnc4c3nnn4Cc3ccccc3Cl)CC2)cc1	u	u	n	u	u	u
CCOc1c(Br)cc(C2CC(=O)Nc3cc4c(cc32)OCO4)cc1OC (centres undefined)	x	2.91µM	n	x	x	4.61µM
O=C(NCc1ccccc1)c1cc(C2CCCN(C(=O)CCCc3ccccc3)C2)on1 (centres undefined)	x	14.6µM	n	x	x	14.6µM
COc1ccc(N=Cc2cc(Cl)ccc2O)cc1Cl	u	n	n	n	n	n
O=C(Cn1ccc2ccc(Cl)cc21)N1CCCCCC1	x	x	n	x	x	x
O=C(Nc1ccc2nc(SCC(=O)N3CCc4ccccc43)sc2c1)c1cccc(Cl)c1	x	u	n	x	x	u
COc1ccc(NC(=S)N(Cc2ccc(N(C)C)cc2)Cc2ccco2)cc1	u	n	n	12.6µM	20µM	u
CCOC(=O)N1CCC2(CC1)C(C#N)=C(N)Oc1c2sc2nc(C)cc(C)c12	u	u	n	8.9µM	u	16µM
O=C(CCCC(=O)NN=C1CCCC1)NN=C1CCCC1	x	x	n	x	x	x
COc1ccc(C2(C(=O)N3CC(CO)C4(CCNCC4)C3)CCCCC2)cc1 (centres undefined)	x	x	32µM	x	x	x
c1ccc2c(C(c3nnnn3-c3ccc4c(c3)OCCO4)N3CCCCC3)ccnc2c1 (centres undefined)	x	u	n	x	x	u
CCc1nc(-c2c3n(c(=O)n(Cc4ccc(OC)cc4)c2=O)CCCCC3)no1	x	x	n	x	x	x
Cn1c(C(=O)N2CCN(c3ncccn3)CC2)cc2c(=O)n(C)c3ccccc3c21	9.2µM	u	n	n	n	20.6µM
COCCNC(=S)NC12CC3CC(CC(C3)C1)C2	n	n	n	3.5µM	4.5µM	n
Cc1ccc(CSCC(=O)N2CCN(c3ccc(F)cc3)CC2)cc1	n	26µM	u	n	n	23µM
O=C(Nc1cn[nH]c1)C1CCN(c2ccc(Cl)nn2)CC1	x	x	n	x	x	x
COc1ccc(C2N=C(N)Nc3nc4ccccc4n32)cc1 (centres undefined)	x	n	n	x	x	n
CCN1C(=O)c2cccc3c(S(=O)(=O)NCc4ccccc4)ccc1c23	u	u	n	x	x	u
O=c1cc(CO)oc(C(Nc2ccccn2)c2ccc(F)cc2)c1O (centres undefined)	n	n	u	n	n	n
COc1cccc(CNC(=O)C2CCN(S(=O)(=O)c3c(C)noc3/C=C/c3cccs3)CC2)c1	x	u	n	x	x	23.1µM
CC(C)Oc1ccccc1C(C)NC(=O)Cc1c[nH]c2ccccc12 (centres undefined)	x	x	n	x	x	x
CN(C)c1nc(N)nc(COc2ccccc2F)n1	x	x	n	x	x	x
COc1ccc(NC(=O)C(C)n2nc(-c3cc(C)ccc3C)c3c(c2=O)CCCC3)cc1 (centres undefined)	x	21µM	u	x	x	u
COc1ccc2[nH]c(=O)c(CN(Cc3cccs3)S(=O)(=O)c3c(C)ccc4nsnc34)cc2c1	u	4.11µM	n	n	n	18.4µM
CCCc1cc(=O)[nH]c(SCC(=O)NC2CC2)n1	n	n	n	x	x	n
SMILES	ELG1 repair inh	DT40 TDP1 CPT	12-LOX inh	RORg inh	Gal4-VP16 FLuc	DT40 TDP1 no CPT
CN(CCc1ccccc1)C(=O)c1ccc(NC(=O)Cc2ccc(NC(=O)C3CCN(C(=O)C4CCC4)CC3)cc2)cc1	x	u	n	x	x	10.3µM
Cc1ccc(-n2nnnc2SCc2nc3ccccc3o2)cc1C	x	x	n	x	x	x
O=C(CCNC(=O)C1CCN(S(=O)(=O)c2ccccc2)CC1)NCc1ccc(Cl)cc1Cl	n	20.6µM	n	n	n	u
Cc1[nH]c2ccccc2c1SCc1nnc(SCc2ccc(Cl)cc2)n1C	16µM	u	n	n	n	u
CC(Oc1ccc2ccc(=O)oc2c1)C(=O)NC(=O)NC1CCCCC1 (centres undefined)	x	x	n	x	x	x
N#Cc1c(N)n[nH]c1CCCNC(=O)NC1CCCc2ccccc21 (centres undefined)	x	x	n	x	x	x
Cc1ccccc1CSc1cn(CC(=O)N2CCCCC2)c2ccccc12	x	13µM	n	x	x	16µM
CC(NC(=O)c1nccnc1N)c1ccccc1Br (centres undefined)	x	x	n	x	x	x
CCN(CC)Cc1cnc2c(C(=O)NC(C)(C)CO)cnn2c1	x	x	n	x	x	x
CC(C)c1cc(Cn2c3ccccc3c(=O)n2C(C)Cn2cc(-c3ccc(C(C)(C)C)cc3)nn2)on1 (centres undefined)	x	u	n	x	x	14.6µM
COc1ccc(N=Cc2c(O)c3ccccc3n2C(C)=O)cc1	u	u	n	n	n	20.6µM
COc1ccc(-c2[nH]nc3nc(N4CCN(C(=O)c5ccoc5)CC4)cc(C(F)(F)F)c23)cc1	x	8.2µM	n	x	x	8.2µM
COC(=O)c1ccc2nc(C[C@@H]3C[C@@H](C(C)C)[C@H](CNC(=O)N4CCOCC4)C=C3C)[nH]c2c1	x	x	n	x	x	x
Cc1ccc2oc(-c3cc(NC(=O)/C=C/c4ccco4)ccc3Cl)nc2c1	x	u	u	x	x	20.6µM
CCOc1ccc(NC(=S)N(Cc2ccc(N(C)C)cc2)Cc2ccco2)cc1	u	u	n	u	31.6µM	16.4µM
Cc1ccc(S(=O)(=O)Nc2cccc(-c3cn4ccsc4n3)c2)cc1	u	u	u	n	u	21µM
Cc1ccccc1CS(=O)Cc1ccc(F)cc1 (centres undefined)	x	x	n	x	x	x
CN1CCC(N[C@H]2C[C@@H](Cc3cc(-c4ccccc4)on3)C2(C)C)CC1	x	x	n	x	x	x
O=C1/C(=C/c2ccc(F)cc2)CCc2ccccc21	x	x	n	x	x	x
COc1cc(-c2nc(-c3ccccc3)c(-c3cccs3)[nH]2)cc(OC)c1OC	u	16µM	n	n	n	23µM
CN(C)c1oc(-c2ccccc2Cl)nc1S(=O)(=O)c1ccc2c(c1)OCCO2	x	x	n	x	x	x
CCN(C(=O)c1cccs1)c1ccccc1	x	x	n	x	x	x
Clc1ccccc1-c1nccc(NCCN2CCOCC2)n1	x	n	45µM	n	n	n
